The values that follow come from ChEMBL document CHEMBL4808148, “HDAC6 screening dataset using tau-based substrate in an enzymatic assay yields selective inhibitors and activators” (2021).

The whole screen tested about 5,600 compounds, of which about 390 (7%) showed an effect of 50% or more. The sample as a whole holds a higher share of strong results than the screen did.

In the assay the target is T1, Protein deacetylase HDAC6 (Homo sapiens) (UniProt Q9UBN7).
T1 sequence (whole entry): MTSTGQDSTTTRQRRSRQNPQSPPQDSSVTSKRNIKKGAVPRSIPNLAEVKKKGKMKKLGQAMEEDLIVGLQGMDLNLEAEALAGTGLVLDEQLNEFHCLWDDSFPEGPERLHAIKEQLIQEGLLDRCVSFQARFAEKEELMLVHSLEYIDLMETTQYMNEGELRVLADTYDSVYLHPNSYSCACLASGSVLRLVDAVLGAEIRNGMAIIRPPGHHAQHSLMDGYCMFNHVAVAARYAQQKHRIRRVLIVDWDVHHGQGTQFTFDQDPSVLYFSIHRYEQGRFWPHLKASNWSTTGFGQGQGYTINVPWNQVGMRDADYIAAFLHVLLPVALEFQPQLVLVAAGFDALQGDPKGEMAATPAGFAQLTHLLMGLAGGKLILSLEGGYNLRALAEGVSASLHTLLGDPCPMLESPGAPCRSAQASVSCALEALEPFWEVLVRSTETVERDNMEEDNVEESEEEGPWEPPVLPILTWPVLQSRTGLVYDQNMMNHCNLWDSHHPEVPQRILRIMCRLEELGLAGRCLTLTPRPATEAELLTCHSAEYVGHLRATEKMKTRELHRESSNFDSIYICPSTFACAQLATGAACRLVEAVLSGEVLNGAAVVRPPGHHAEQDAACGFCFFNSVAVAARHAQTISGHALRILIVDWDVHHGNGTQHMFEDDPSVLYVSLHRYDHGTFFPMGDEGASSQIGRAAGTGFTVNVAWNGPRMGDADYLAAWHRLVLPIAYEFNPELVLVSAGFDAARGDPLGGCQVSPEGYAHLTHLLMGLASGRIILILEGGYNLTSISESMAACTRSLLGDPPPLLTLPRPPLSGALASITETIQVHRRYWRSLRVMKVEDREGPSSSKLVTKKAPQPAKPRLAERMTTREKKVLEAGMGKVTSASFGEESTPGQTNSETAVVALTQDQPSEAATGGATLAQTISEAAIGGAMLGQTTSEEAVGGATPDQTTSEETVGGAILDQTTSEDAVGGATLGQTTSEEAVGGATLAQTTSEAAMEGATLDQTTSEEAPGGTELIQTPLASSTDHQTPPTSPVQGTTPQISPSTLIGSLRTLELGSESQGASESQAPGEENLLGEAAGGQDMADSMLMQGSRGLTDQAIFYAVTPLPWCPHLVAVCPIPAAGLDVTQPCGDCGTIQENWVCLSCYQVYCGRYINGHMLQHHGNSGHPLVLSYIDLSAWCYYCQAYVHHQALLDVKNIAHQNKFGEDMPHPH
The note with it: at 10 µM.
The term inhibition denotes the drop in the measured response relative to a control, in per cent. Consider `CN1CCN(CC/C=C2/c3ccccc3Sc3ccc(S(=O)(=O)N(C)C)cc32)CC1`, for which the inhibition worked out at 30.4%.
Consider `COc1ccc(C(=O)/C(Cc2cc(OC)c(OC)c(OC)c2)=C(\C(=O)O)c2ccc3c(c2)OCO3)cc1`, for which the inhibition came to 26.5%.
With `O=C(O)[C@@H]1C[C@@H](O)CN1`, the inhibition is 16.1%.
Consider `N#C[C@@H]1CCCN1C(=O)CNC12CC3CC(CC(O)(C3)C1)C2`, for which the inhibition was found to be -7.44%.
In the case of `O=C(c1ccc(-c2ccc(Cl)cc2)o1)N(Cc1ccccn1)c1ccc(N2CCNCC2)cc1`, the inhibition was 9.26%.
For `CCN(CC)c1ccc(C(=C2C=CC(=[N+](CC)CC)C=C2)c2ccccc2)cc1`, the inhibition came to 101%.
For `CC(C)(C)NC(=O)[C@@H]1CN(Cc2cccnc2)CCN1C[C@@H](O)C[C@@H](Cc1ccccc1)C(=O)N[C@H]1c2ccccc2C[C@H]1O`, the inhibition came to 1.38%.
On to `COc1cc(CCc2cc(NC(=O)c3ccc(N4C[C@@H](C)N[C@@H](C)C4)cc3)n[nH]2)cc(OC)c1`, for which the inhibition worked out at 2.96%.
Turning to `O=C1c2c(O)ccc(O)c2C(=O)c2c(NCCNCCO)ccc(NCCNCCO)c21`, the inhibition came out at 28.6%.
With `Nc1sc2c(c1C(=O)c1ccc(Cl)cc1)CCCC2`, the inhibition came out at 31.2%.
For `Cc1cnc(-c2cnc(NCCNc3ccc(C#N)cn3)nc2-c2ccc(Cl)cc2Cl)[nH]1`, the inhibition is 3.11%.
`CCCOc1ccc(Br)cc1-c1cc(-c2ccc(Cl)cc2)[nH]c1-c1ccncc1`: the inhibition was found to be 4.47%.
For `COc1cccc(/C=N/C=N/c2cccc(OC)c2)c1`, the inhibition turned out to be 99.8%.
In the case of `c1ccc2c(Cc3c[nH]c4ccccc34)c[nH]c2c1`, the inhibition worked out at 71.8%.
Regarding `C#Cc1cccc(Nc2ncnc3cc(OC)c(OCCCCCCC(=O)NO)cc23)c1`, the inhibition is 101%.
Regarding `COc1ccc(-c2csc(NC(=O)[C@H]3CCCCN3S(=O)(=O)c3ccc(C)cc3)n2)cc1`, the inhibition worked out at 0.15%.
As to `Cn1nc(-c2cccc(F)c2)n(C)c1=S`, the inhibition amounted to 17.9%.
With `Cc1cc(-c2nncc3c(C(C)(C)C)c(OCc4ncnn4C)nn23)no1`, the inhibition stood at -0.39%.
Take `Cc1c(-c2ccccc2)oc2c(C(=O)OCCN3CCCCC3)cccc2c1=O`: the inhibition came to 11.8%.
The result for `CC(C)NC(=O)N1CC[C@H](NC2=Nc3cc(F)ccc3N(CC(F)F)c3ccc(Cl)cc32)C1` reads 29.2%.
Take `CC[C@@H]1CN2C(=O)N(C)c3nc(-c4ccccc4)[nH]c3C2=N1`: the inhibition was -3.85%.
Regarding `COc1cc(C(=O)NCC2(N(C)C)CCCC2)cc(OC)c1OCc1ccccc1`, the inhibition stood at 0.96%.
Turning to `c1ccc(COCCCc2c[nH]cn2)cc1`, the inhibition came out at 20.5%.
With `COC1CCN(c2cccc(-c3cc(NC(C)=O)nc(-n4nc(C)cc4C)n3)n2)CC1`, the inhibition is 20.5%.
The result for `Clc1cccc(Cl)c1CSc1nnc(-c2cnccn2)s1` reads 65.2%; that for `CC(=O)Nc1ccc(C(=O)Nc2ccccc2N)cc1`, -0.35%; that for `CC(=O)OCC(=O)[C@@]1(O)[C@@H](C)C[C@H]2[C@@H]3CCC4=CC(=O)C=C[C@]4(C)[C@@]3(F)[C@@H](O)C[C@@]21C`, 8.96%.
Consider `CC(C)C[C@@H](C(=O)N[C@@H](Cc1ccc(OCc2ccccc2)cc1)C(=O)NC(C)(C)C)N(C)Cc1ccc(C(C)(C)C)cc1`, for which the inhibition was 10.7%.
Next, `CC(C)[C@@H]1CC[C@@H](C)C[C@H]1O`: 2.89%.
For the compound `COc1ccc2[nH]c([S+]([O-])Cc3ncc(C)c(OC)c3C)nc2c1` (centres undefined), the inhibition came out at 16.1%.
As for `O=C(O)c1ccc2nc(-c3cc(Cl)cc(Cl)c3)oc2c1`, the inhibition turned out to be 76.5%.
As for `O=C(Nc1ccncc1)c1cc([N+](=O)[O-])ccc1Cl`, the inhibition was 8.83%.
On to `N#Cc1ccc(N(Cc2ccc(Br)cc2)n2cnnc2)cc1`, for which the inhibition turned out to be 7.87%.
As to `C[C@]12CCC(=O)C=C1CC[C@@H]1[C@@H]2[C@@H](O)C[C@@]2(C)[C@H]1CC[C@]2(O)C(=O)CO`, the inhibition was 12%.
For `CC(O)C(N)C(=O)O` (centres undefined), the inhibition came to 8.96%.
The result for `CCCn1c(=O)[nH]c2nc(-c3ccc(S(=O)(=O)N4CCN(c5ccc(Cl)cc5)CC4)cc3)[nH]c2c1=O` reads 3.66%; that for `CN1CCN(c2ccc(Nc3ncc4cc(C#N)c(=O)n(C5CCCC5)c4n3)cc2)CC1`, -8.66%; that for `CCCCNc1ncc2c(-c3ccc(CN4CCN(C)CC4)cc3)cn([C@H]3CC[C@H](O)CC3)c2n1`, 62.3%.
In the case of `C/C(=C\CNc1ncnc2[nH]cnc12)CO`, the inhibition amounted to 5.74%.
For `Nc1ncc(Cc2ccc(Br)cc2)s1`, the inhibition is 12.3%.
For the compound `O=c1cc(N2CCOCC2)nc2c3ccccc3ccn12`, the inhibition turned out to be 33.6%.
With `CCCCc1oc2ccc(NS(C)(=O)=O)cc2c1C(=O)c1ccc(OCCCN(CCCC)CCCC)cc1`, the inhibition stood at 18.6%.
With `CC(C)Cc1ccc(C(C)C(=O)NO)cc1` (centres undefined), the inhibition turned out to be 49.7%.
In the case of `CN(Cc1ccc(C(C)(C)C)cc1)Cc1cccc2ccccc12`, the inhibition is 2.21%.
`CCCCC(=O)O[C@]1(C(=O)CO)CC[C@H]2[C@@H]3CCC4=CC(=O)CC[C@]4(C)[C@H]3[C@@H](O)C[C@@]21C`: the inhibition was found to be 55.9%.
For the compound `O=C(Nc1c(Cl)cncc1Cl)c1ccc(OC(F)F)c(OCC2CC2)c1`, the inhibition is -1.25%.
Turning to `O=C(Nc1ccccc1)C12CC1/C(=N\O)c1ccccc1O2` (centres undefined), the inhibition was 16.1%.
As for `C[n+]1ccccc1C=NO`, the inhibition is 0.38%.
In the case of `COc1ccc(O)cc1`, the inhibition came to 19.4%.
On to `Cc1cc(N)c2ccccc2[n+]1CCCCCCCCCC[n+]1c(C)cc(N)c2ccccc21`, for which the inhibition worked out at -8%.
On to `Clc1cccc(-n2nnnc2NCc2ccccc2Oc2ccccn2)c1Cl`, for which the inhibition is 0.62%.
`CCN(CC)CCOC(=O)C1(c2ccccc2)CCCC1`: the inhibition was 12.3%.
As to `CN1CCCN=C1/C=C/c1cccc(O)c1`, the inhibition turned out to be 74.1%.
For `CCOc1cc(C(=O)Nc2ccc(Cl)c(-c3nc4ccccc4[nH]3)c2)cc(OCC)c1OCC`, the inhibition worked out at 11.9%.
As to `Cn1ncc(Cl)c1-c1cc(C(=O)N[C@H](CN)Cc2cccc(F)c2)sc1Cl`, the inhibition stood at -7.69%.
As to `Nc1nncs1`, the inhibition is 6.15%.
For `O=C(O)COc1ccc(C(=O)c2cccs2)c(Cl)c1Cl`, the inhibition was found to be 19.9%.
As for `CCN(c1cc(C#CCN2CCOCC2)cc(C(=O)NCc2c(C)cc(C)[nH]c2=O)c1C)[C@H]1CC[C@H](N(C)CCOC)CC1`, the inhibition is -8.25%.
Take `COc1ccc(/C=C\CCCCOc2ccc(C(=O)c3cccc(C(=O)O)c3)cc2CCC(=O)O)cc1`: the inhibition was -0.99%.
In the case of `CC(C)Nc1cccnc1N1CCN(C(=O)c2cc3cc(NS(C)(=O)=O)ccc3[nH]2)CC1`, the inhibition stood at 51.2%.
For `O=C(N/N=C/c1ccccc1O)c1ccccc1O`, the inhibition came to 98.6%.
The result for `COc1cc(/C=C(\C#N)C(N)=O)cc(CSc2nc3ccccc3s2)c1O` reads 17.9%; that for `CN1CCCC(CN2c3ccccc3Sc3ccccc32)C1` (centres undefined), 48.4%; that for `O=C(O)CCc1c[nH]c2ccccc12`, 6.28%.
